In the supplement of paper PMC10849652:
Targets with a hit are over-represented here; the source holds about 7,900 in all. About 0.6% of all pairs of compound and target were hits.

Columns and labels:
Experiment in all cases: log2 fold change, soluble protein after heating vs DMSO (PISA); higher = thermal stabilisation; K562 cells, 10 uM, 30 min; active = over 0.2 and 3.5 SD of the protein, either way, in both replicates (recomputed)
[1] = compound: C1=CC=C(C=C1)[C@H](COC2=CC3=C(C=C2)NC(=O)N3)NC(=O)C4=CC=CN(C4=O)CC5=CC(=C(C=C5)F)F
Summary of the method: (§1)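 Thermal stability values are relative to control samples and come from duplicates. They are expressed as log2 fold changes. For measurement, K562 cells (2×10^6 cells/mL) received 10 μM compound for 30 min, and aliquots were heated for 3 min over 48°C-58°C, pooled, and extracted at 4°C in PBS with 0.5% NP-40. Soluble protein, the supernatant after 21,000xg for 90 min, was quantified by TMTpro 16plex LC-MS/MS with equalised channel sums.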

[2] = compound: CC1=C(SC2=C1C(=N[C@H](C3=NN=C(N32)C)CC(=O)N)C4=CC=C(C=C4)Cl)C
Summary of the method: as §1

[3] = compound: CC1=C2C(=CC=C1)N=C(N(C2=O)C3=CC=CC=C3C)CN4C=NC5=C(N=CN=C54)N
Summary of the method: as §1

[4] = compound: Cc1sc2c(c1C)C(c1ccc(Cl)cc1)=N[C@@H](CC(=O)OC(C)(C)C)c1nnc(C)n1-2
Summary of the method: as §1

[5] = compound: c1ccc([C@@H]2C[C@H]2NC2CCNCC2)cc1
Summary of the method: as §1

Measured: log2 fold change

MRPS15 (UniProt P82914)
inactive: [1] -0.035 | [2] 0.077 | [3] -0.056 | [4] 0.066 | [5] -0.097

MRFAP1 (UniProt Q9Y605)
inactive: [1] 0.009 | [2] 0.109 | [3] -0.043 | [4] 0.031 | [5] -0.017

NELFA (UniProt Q9H3P2)
inactive: [1] -0.016 | [2] 0.213 | [3] 0.056 | [4] -0.07 | [5] 0.035

NIPSNAP2 (UniProt O75323)
Chain of UniProt O75323 (O75323 whole entry, looked up): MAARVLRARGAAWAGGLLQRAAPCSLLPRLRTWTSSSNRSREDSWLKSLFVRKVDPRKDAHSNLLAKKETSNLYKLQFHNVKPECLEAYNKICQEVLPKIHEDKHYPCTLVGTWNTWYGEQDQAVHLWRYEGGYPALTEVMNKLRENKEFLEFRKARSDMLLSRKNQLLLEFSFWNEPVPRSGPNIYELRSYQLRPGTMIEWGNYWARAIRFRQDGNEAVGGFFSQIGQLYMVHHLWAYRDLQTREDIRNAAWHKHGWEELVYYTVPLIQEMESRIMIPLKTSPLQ
inactive: [1] -0.038 | [2] 0.008 | [3] 0.036 | [4] -0.019 | [5] -0.051

NCKAP1 isoform 2 (UniProt Q9Y2A7)
inactive: [1] -0.037 | [2] 0.035 | [3] 0.003 | [4] 0.007 | [5] -0.004

OXR1 (UniProt Q8N573)
inactive: [1] -0.021 | [2] 0.026 | [3] 0.039 | [4] -0.041 | [5] -0.069

MTHFD1 (UniProt P11586)
inactive: [1] -0.059 | [2] 0.024 | [3] 0.018 | [4] -0.013 | [5] -0.019

MUL1 (UniProt Q969V5)
Chain of UniProt Q969V5 (Q969V5 whole entry, looked up): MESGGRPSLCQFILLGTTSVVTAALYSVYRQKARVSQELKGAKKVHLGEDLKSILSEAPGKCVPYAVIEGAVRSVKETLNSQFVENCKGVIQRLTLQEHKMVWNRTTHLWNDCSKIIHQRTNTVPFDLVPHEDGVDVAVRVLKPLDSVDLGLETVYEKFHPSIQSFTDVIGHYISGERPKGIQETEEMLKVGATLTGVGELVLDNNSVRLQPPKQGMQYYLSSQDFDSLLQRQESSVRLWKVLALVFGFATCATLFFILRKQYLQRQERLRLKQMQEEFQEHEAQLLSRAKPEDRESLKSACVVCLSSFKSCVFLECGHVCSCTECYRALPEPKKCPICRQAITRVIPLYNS
inactive: [1] -0.002 | [2] 0.006 | [3] 0.044 | [4] -0.107 | [5] 0.02

NPC1 (UniProt O15118)
inactive: [1] -0.034 | [2] -0.038 | [3] -0.017 | [4] 0.009 | [5] 0.049

NANS (UniProt Q9NR45)
inactive: [1] -0.031 | [2] 0.065 | [3] 0.071 | [4] -0.015 | [5] -0.024

NCBP2AS2 (UniProt Q69YL0)
Chain of UniProt Q69YL0 (Q69YL0 whole entry, looked up): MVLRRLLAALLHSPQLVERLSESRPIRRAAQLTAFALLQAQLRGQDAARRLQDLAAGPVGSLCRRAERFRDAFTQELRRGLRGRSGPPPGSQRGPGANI
inactive: [1] 0.02 | [2] 0.019 | [3] 0.048 | [4] -0.038 | [5] -0.003

NDUFB10 (UniProt O96000)
inactive: [1] 0.048 | [2] 0.009 | [3] 0.06 | [4] -0.031 | [5] 0.002

NDUFS7 (UniProt O75251)
Chain of UniProt O75251 (O75251 whole entry, looked up): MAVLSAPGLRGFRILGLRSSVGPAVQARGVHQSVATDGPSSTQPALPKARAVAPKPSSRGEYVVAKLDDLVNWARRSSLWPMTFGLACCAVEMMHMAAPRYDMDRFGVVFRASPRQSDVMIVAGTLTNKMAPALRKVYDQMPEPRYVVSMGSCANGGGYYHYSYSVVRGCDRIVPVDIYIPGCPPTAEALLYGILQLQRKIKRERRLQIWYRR
inactive: [1] 0 | [2] 0.062 | [3] 0.015 | [4] -0.051 | [5] -0.022

NFX1 (UniProt Q12986)
inactive: [1] -0.011 | [2] -0.161 | [3] -0.068 | [4] 0.115 | [5] -0.163

NOP58 (UniProt Q9Y2X3)
inactive: [1] 0.039 | [2] -0.151 | [3] -0.063 | [4] 0.068 | [5] 0.031

MRPL46 (UniProt Q9H2W6)
inactive: [1] 0 | [2] -0.1 | [3] -0.037 | [4] 0.009 | [5] 0.026

MYH11 isoform 2 (UniProt P35749)
inactive: [1] 0.011 | [2] 0.024 | [3] -0.071 | [4] -0.026 | [5] -0.036

NME1 isoform 2 (UniProt P15531)
inactive: [1] 0.095 | [2] 0.142 | [3] 0.069 | [4] 0.033 | [5] -0.108

MTOR (UniProt P42345)
inactive: [1] -0.044 | [2] 0.021 | [3] 0.092 | [4] -0.001 | [5] -0.028

NUDT1 (UniProt P36639)
inactive: [1] 0.556 | [2] -0.043 | [3] 0.048 | [4] -0.137 | [5] 0.038

MRPS18B (UniProt Q9Y676)
inactive: [1] -0.055 | [2] -0.113 | [3] -0.041 | [4] 0.127 | [5] -0.078

NNT (UniProt Q13423)
inactive: [1] -0.014 | [2] 0.091 | [3] 0.044 | [4] -0.028 | [5] 0

NAA38 isoform 2 (UniProt Q9BRA0)
Chain of UniProt Q9BRA0 (Q9BRA0 whole entry, looked up): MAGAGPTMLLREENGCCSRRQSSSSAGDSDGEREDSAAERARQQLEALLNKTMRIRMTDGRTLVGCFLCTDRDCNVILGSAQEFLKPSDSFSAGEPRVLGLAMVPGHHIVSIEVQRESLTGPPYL
inactive: [1] 0.038 | [2] 0.057 | [3] -0.013 | [4] -0.029 | [5] -0.124

NBN (UniProt O60934)
Chain of UniProt O60934 (O60934 whole entry, looked up): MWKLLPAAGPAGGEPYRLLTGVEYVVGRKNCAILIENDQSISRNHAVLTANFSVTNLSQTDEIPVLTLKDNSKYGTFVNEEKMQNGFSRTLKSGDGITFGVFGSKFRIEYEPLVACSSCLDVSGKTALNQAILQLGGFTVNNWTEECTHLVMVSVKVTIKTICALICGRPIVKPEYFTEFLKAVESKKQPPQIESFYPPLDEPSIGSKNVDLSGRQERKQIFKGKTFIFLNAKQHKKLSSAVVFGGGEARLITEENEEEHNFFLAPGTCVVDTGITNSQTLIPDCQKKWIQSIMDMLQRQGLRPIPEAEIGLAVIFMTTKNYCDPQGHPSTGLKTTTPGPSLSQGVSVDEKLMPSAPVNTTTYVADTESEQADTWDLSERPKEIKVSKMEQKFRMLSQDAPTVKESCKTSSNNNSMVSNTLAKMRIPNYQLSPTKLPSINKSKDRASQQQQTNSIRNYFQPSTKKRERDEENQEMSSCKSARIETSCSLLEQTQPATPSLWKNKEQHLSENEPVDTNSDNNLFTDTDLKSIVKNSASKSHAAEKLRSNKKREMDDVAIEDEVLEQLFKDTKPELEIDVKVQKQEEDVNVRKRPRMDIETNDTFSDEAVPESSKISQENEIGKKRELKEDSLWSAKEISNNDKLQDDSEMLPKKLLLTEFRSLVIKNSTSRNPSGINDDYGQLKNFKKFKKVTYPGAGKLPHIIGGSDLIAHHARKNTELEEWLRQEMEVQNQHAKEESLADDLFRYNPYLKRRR
inactive: [1] 0.002 | [2] 0.032 | [3] 0.036 | [4] -0.004 | [5] -0.001

MRPS22 (UniProt P82650)
inactive: [1] -0.016 | [2] 0.05 | [3] -0.037 | [4] 0.087 | [5] -0.063

MSH3 (UniProt P20585)
inactive: [1] 0.008 | [2] 0.085 | [3] 0.052 | [4] -0.028 | [5] -0.087

OTUD4 (UniProt Q01804)
inactive: [1] 0.033 | [2] -0.034 | [3] -0.05 | [4] 0.111 | [5] 0.011

NACC1 (UniProt Q96RE7)
inactive: [1] -0.029 | [2] 0.039 | [3] 0.092 | [4] -0.037 | [5] -0.015

NA, A0A096LPI6
inactive: [1] 0.055 | [2] -0.023 | [3] -0.001 | [4] 0.017 | [5] 0.023

MSH6 (UniProt P52701)
inactive: [1] -0.24 | [2] 0.08 | [3] 0.127 | [4] -0.056 | [5] -0.008

NSMCE4A (UniProt Q9NXX6)
Chain of UniProt Q9NXX6 (Q9NXX6 whole entry, looked up): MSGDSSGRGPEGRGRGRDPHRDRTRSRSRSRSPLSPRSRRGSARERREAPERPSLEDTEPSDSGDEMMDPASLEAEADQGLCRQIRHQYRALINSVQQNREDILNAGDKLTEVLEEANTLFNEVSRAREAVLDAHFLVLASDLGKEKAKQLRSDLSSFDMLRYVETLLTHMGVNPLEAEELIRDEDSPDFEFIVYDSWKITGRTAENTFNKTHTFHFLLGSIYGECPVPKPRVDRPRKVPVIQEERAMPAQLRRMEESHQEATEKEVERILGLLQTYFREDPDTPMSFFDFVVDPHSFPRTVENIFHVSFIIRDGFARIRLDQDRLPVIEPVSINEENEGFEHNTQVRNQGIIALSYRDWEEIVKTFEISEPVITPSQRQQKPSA
inactive: [1] 0.123 | [2] 0.03 | [3] -0.088 | [4] -0.037 | [5] -0.014

NUP98 (UniProt P52948)
Chain of UniProt P52948 (P52948 whole entry, looked up): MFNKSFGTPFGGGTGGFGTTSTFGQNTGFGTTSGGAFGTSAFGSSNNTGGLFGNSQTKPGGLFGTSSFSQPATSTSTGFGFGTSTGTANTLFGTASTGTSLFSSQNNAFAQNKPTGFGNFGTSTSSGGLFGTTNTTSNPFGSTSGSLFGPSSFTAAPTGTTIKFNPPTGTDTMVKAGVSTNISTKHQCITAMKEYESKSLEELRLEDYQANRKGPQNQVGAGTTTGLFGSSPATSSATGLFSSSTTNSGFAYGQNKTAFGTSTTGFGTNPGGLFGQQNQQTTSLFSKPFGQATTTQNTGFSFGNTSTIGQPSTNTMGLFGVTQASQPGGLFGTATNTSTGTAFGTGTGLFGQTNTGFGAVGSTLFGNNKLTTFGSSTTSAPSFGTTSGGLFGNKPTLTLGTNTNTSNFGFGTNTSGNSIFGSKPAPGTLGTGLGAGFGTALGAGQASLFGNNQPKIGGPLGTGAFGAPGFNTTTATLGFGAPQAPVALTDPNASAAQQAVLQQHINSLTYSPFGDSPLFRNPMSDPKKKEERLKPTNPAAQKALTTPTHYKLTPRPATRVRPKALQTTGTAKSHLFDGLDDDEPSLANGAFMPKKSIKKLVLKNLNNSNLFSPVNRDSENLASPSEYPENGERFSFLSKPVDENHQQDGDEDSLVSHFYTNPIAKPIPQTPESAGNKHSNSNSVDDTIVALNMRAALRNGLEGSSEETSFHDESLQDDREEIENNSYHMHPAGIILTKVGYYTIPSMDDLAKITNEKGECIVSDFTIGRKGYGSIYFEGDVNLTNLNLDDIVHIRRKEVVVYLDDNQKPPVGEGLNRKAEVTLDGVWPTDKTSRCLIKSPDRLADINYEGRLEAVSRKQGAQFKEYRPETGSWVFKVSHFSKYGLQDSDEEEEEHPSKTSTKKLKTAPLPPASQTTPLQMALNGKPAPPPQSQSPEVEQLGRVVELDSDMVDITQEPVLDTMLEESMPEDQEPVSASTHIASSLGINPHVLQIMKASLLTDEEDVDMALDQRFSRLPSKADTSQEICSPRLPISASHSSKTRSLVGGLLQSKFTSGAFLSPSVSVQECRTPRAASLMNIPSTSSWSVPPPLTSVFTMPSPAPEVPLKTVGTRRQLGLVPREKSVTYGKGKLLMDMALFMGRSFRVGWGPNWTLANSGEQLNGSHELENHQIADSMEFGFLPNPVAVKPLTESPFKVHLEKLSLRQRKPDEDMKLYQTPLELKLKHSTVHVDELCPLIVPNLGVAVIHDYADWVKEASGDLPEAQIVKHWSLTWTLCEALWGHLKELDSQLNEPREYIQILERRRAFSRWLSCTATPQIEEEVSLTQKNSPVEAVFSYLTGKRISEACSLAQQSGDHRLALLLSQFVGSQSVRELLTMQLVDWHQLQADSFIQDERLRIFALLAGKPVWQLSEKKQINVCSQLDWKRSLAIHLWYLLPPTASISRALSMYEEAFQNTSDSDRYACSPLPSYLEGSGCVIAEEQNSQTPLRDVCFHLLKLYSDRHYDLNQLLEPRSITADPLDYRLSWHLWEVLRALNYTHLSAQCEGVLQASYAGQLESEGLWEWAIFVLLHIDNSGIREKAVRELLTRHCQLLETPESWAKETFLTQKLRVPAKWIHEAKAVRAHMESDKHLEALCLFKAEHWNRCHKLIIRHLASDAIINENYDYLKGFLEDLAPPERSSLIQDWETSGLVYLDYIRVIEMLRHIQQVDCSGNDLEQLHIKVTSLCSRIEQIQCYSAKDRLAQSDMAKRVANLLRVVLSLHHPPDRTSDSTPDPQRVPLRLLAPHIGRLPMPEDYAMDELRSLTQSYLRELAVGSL
inactive: [1] -0.041 | [2] 0.032 | [3] 0.071 | [4] -0.005 | [5] -0.011

NPC1L1 (UniProt Q9UHC9)
inactive: [1] 0.183 | [2] 0.063 | [3] 0.024 | [4] 0.007 | [5] 0.047

NMT1 (UniProt P30419)
inactive: [1] 0 | [2] 0.032 | [3] -0.001 | [4] 0.076 | [5] -0.018

MRPL50 (UniProt Q8N5N7)
inactive: [1] 0.11 | [2] 0.01 | [3] -0.079 | [4] -0.022 | [5] -0.05

MINK1 (UniProt Q8N4C8)
inactive: [1] -0.036 | [2] 0.024 | [3] -0.01 | [4] 0.037 | [5] 0.005

MRPS10 (UniProt P82664)
inactive: [1] -0.019 | [2] -0.102 | [3] 0.065 | [4] 0.132 | [5] 0.025

NMRAL1 (UniProt Q9HBL8)
inactive: [1] -0.12 | [2] -0.017 | [3] 0.025 | [4] -0.139 | [5] -0.094

NDUFA4 (UniProt O00483)
Chain of UniProt O00483 (O00483 whole entry, looked up): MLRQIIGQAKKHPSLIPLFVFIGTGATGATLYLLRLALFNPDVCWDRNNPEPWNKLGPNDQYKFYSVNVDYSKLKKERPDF
inactive: [1] 0 | [2] 0.005 | [3] 0.014 | [4] -0.031 | [5] 0.046

ORC3 isoform 2 (UniProt Q9UBD5)
inactive: [1] -0.098 | [2] 0.032 | [3] 0.107 | [4] 0.013 | [5] -0.079

NA isoform 3 (UniProt Q4G0T1)
inactive: [1] 0.161 | [2] -0.017 | [3] 0.026 | [4] 0.024 | [5] -0.126

NUP160 (UniProt Q12769)
inactive: [1] -0.013 | [2] 0.043 | [3] 0.038 | [4] 0.014 | [5] 0.044

NFATC2 (UniProt Q13469)
inactive: [1] -0.063 | [2] 0.097 | [3] 0.077 | [4] 0.023 | [5] 0.021

NMT2 (UniProt O60551)
Chain of UniProt O60551 (O60551 whole entry, looked up): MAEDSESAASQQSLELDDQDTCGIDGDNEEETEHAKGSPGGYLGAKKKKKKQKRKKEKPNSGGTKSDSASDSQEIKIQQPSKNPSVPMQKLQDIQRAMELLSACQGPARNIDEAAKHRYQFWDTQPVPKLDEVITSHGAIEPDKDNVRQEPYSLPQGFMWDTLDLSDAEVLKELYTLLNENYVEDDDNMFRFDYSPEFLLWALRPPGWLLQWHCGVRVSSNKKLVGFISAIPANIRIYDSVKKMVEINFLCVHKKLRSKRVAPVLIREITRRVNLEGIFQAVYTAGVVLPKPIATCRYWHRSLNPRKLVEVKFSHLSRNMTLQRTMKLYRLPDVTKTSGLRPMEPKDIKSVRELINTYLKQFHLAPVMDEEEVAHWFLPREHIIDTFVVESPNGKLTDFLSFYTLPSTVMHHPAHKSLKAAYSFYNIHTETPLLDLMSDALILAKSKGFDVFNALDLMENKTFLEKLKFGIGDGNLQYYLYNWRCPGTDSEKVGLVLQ
inactive: [1] -0.045 | [2] 0.053 | [3] 0.092 | [4] 0.026 | [5] -0.107

NEMP1 (UniProt O14524)
inactive: [1] 0.015 | [2] -0.003 | [3] 0.036 | [4] 0.048 | [5] -0.018

NSMCE2 (UniProt Q96MF7)
Chain of UniProt Q96MF7 (Q96MF7 whole entry, looked up): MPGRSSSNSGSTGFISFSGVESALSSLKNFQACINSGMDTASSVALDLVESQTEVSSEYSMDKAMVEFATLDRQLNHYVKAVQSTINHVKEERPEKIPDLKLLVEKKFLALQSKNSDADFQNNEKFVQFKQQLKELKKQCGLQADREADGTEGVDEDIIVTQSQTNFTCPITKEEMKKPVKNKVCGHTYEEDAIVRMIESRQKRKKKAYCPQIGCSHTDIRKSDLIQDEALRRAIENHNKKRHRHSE
inactive: [1] 0.074 | [2] 0.031 | [3] 0.075 | [4] 0.004 | [5] -0.017

NPEPPS (UniProt P55786)
inactive: [1] -0.044 | [2] 0.064 | [3] 0.159 | [4] -0.003 | [5] -0.051

MND1 (UniProt Q9BWT6)
inactive: [1] 0.009 | [2] 0.012 | [3] 0.081 | [4] 0.088 | [5] 0.102

OXSM (UniProt Q9NWU1)
inactive: [1] 0.072 | [2] -0.007 | [3] 0.045 | [4] -0.007 | [5] 0.036

P4HA2 (UniProt O15460)
inactive: [1] 0.006 | [2] -0.033 | [3] -0.014 | [4] -0.007 | [5] -0.043

PAFAH2 (UniProt Q99487)
inactive: [1] -0.191 | [2] 0.016 | [3] 0.066 | [4] -0.117 | [5] -0.141

MRPS25 (UniProt P82663)
inactive: [1] -0.002 | [2] -0.05 | [3] -0.067 | [4] 0.059 | [5] 0.014

PAFAH1B2 (UniProt P68402)
inactive: [1] -0.042 | [2] -0.078 | [3] 0.078 | [4] 0.004 | [5] 0.082
